Bioassay records deposited in PubChem BioAssay by National Center for Advancing Translational Sciences (NCATS).
TCR activator: activates T cell receptor signaling. primary human leukocytes, anti-CD3, IL-2 HTRF, 48 h. 330,000 tested, under 10 active. Potency, µM (titrated, usually from 9.22 µM), actives largely listed as activators
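1) Mix primary human leukocytes, a-CD3 beads and compound. 2) Incubate 48 hr. 3) Add HTRF IL-2 reagents (a-IL-2-K, a-IL-2-d2).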
PI5P4K alpha inh: PI5P4K alpha (human) kinase inhibition; PI5P4Kalpha enzyme, ADP-Glo luminescence, 60 min; hits give low values; max response, %; hit rate 1.2% among 330,000; AID 652105; active means max response of -50% or lower; inconclusive means between -30% and -50%; inactive means -30% or higher; further: value at the top dose of about 77 µM
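Single end-point luminescence (ADP-Glo) quantified ADP from PI5P4Kalpha turnover; ATP 5 microM final, 1 h at RT, 0.1% CHAPS and 0.28 mM EGTA in HEPES pH 7.4.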
PLK1 PBD inh: blocks phosphopeptide binding to human PLK1 polo-box domain; Plk1 PBD binding of FITC phosphopeptide, fluorescence polarization; P53350; hit rate 2.8% among 360,000; Potency, µM, usual class: inhibitors; further: series mostly up to about 57 µM; nearly all actives have a fitted effect of over 65% in size
FEN1 inh: human FEN1 inhibition; Recombinant FEN1 flap cleavage, fluorescence, 15 min; Potency, µM (titrated, usually from 114 µM), most hits filed as inhibitors; AID 588795; hit rate 0.35% among 390,000; P39748; further: nearly all actives have a fitted effect of over 65% in size
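Steps: FEN1 (10 nM) dispensed; compound added by pin tool; 15 min at room temperature; substrate added to 50 nM final; reads at 0 min and 15 min; data normalized and fitted (four-parameter Hill).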
WRN helicase inh: blocks human WRN helicase. Q14191. WRN helicase unwinding, fluorescent forked duplex, kinetic. Potency, µM (series often up to 114 µM), hits mostly inhibitors. hit rate 0.46% among 360,000. AID 651768; further: nearly all actives have a fitted effect of over 55% in size
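Screening of the MLSMR collection measured strand separation of a quenched forked DNA duplex (100 nM) by 20 nM WRN with 2 mM ATP, all final. Compounds were preincubated with enzyme 15 min at room temperature.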
VDR inhibitor: inhibitors of human vitamin D receptor; P11473; VDR-SRC2-3 peptide fluorescence polarization, 2 h; Potency, µM, usual class: inhibitors; hit rate 0.93% among 400,000; AID 504847
Target sequence (P11473 whole entry, looked up): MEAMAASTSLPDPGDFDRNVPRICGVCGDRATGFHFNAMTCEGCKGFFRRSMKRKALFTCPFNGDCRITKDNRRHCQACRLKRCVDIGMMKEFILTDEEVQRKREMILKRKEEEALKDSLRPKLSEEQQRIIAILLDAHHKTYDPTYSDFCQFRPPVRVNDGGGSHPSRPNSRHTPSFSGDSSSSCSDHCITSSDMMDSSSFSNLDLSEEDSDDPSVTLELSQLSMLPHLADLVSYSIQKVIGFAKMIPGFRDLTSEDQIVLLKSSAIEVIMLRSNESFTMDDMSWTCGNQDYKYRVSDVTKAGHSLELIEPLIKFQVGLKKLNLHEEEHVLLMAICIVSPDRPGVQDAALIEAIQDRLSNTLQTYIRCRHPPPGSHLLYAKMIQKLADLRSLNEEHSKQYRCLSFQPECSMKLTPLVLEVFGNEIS
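Reagent solutions, kept cold and dark, are dispensed first; compounds are then pinned in at 23 nl, plates briefly spun, and incubated 2 h at ambient temperature. Inhibition of VDR–SRC2-3 peptide binding is read by fluorescence polarization.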
Each line names hits and unclear results; the compound was inactive in the other large screens. Compounds with a hit are over-represented: about 3.7% of the library has one in this group of screens. Unless noted, the call rests on the fitted dose curve; in most records, active means well fitted curve in the direction sought with a large enough effect; inconclusive means small, poorly fitted or top-dose-only effect, or another doubt; inactive means no such curve, though single readings can be large; an effect the other way counts as inactive or inconclusive.

CCN(CC)c1nc(N)c2c(N)nc3c(c2c1C#N)CC(c1ccccc1)O3 (centres undefined)	none (no result: PI5P4K alpha inh)
CCCCCCCCCCCCCC/C(C(=O)O)=C(\C)C(=O)O	none (no result: TCR activator, PI5P4K alpha inh, PLK1 PBD inh, FEN1 inh, WRN helicase inh)
CCOc1ncccc1C(=O)Nc1ccc(Cl)cc1	PLK1 PBD inh 11µM, VDR inhibitor inconclusive (no result: TCR activator)
Cc1ccc2oc(-c3ccc(C)c(NC(=O)COc4ccc(Cl)cc4C)c3)nc2c1	none (no result: TCR activator, PI5P4K alpha inh, PLK1 PBD inh, WRN helicase inh, VDR inhibitor)
COc1cc(C)c(NC(C)C(=O)c2c(C)[nH]c3ccccc23)cc1OC (centres undefined)	none (no result: TCR activator, PI5P4K alpha inh, PLK1 PBD inh, WRN helicase inh, VDR inhibitor)
Cc1ccc2nc(/C(C#N)=C/c3ccc(-c4cccc([N+](=O)[O-])c4)o3)[nH]c2c1	FEN1 inh 45µM, WRN helicase inh inconclusive
Cc1c(Cn2cnc3c(cnn3C(C)(C)C)c2=O)cccc1C(F)(F)F	none (no result: TCR activator, PI5P4K alpha inh, PLK1 PBD inh, WRN helicase inh, VDR inhibitor)
CCCCCCC(=O)OCC(=O)c1ccc2c(c1)NC(=O)CO2	PLK1 PBD inh 9.5µM (no result: TCR activator)
Cc1cc2c(c(C)c1Cl)C(c1ccc3c(c1)OCO3)CC(c1ccccc1)O2 (centres undefined)	none (no result: TCR activator, PI5P4K alpha inh, PLK1 PBD inh, WRN helicase inh)
CC1OC2(C)OC(=N)C1(C#N)C(C#N)(C#N)C2c1ccccc1 (centres undefined)	none
CC(=O)N1CCN(c2ccccc2NC(=O)c2cc3ccccc3o2)CC1	none
CC(=C\c1ccccc1)/C=C1/SC(=S)N(CCC(=O)O)C1=O	none
CC(C)CCn1c(=O)c2sccc2n2c(CCCC(=O)NC(C)C)nnc12	none (no result: TCR activator, PI5P4K alpha inh, PLK1 PBD inh, WRN helicase inh)
O=S(=O)(CCN1CCN(C(c2ccccc2)c2ccccc2)CC1)C(F)(F)F	PLK1 PBD inh 15µM, VDR inhibitor inconclusive (no result: PI5P4K alpha inh)
CC1=CC(=O)C2C(C)(C)CCC[C@@]2(C)[C@@]1(O)CCc1ccoc1 (some centres undefined)	VDR inhibitor 50µM (no result: TCR activator, PI5P4K alpha inh, PLK1 PBD inh, FEN1 inh, WRN helicase inh)
COc1ccc(/C=C2\SC(=N)N(c3nccs3)C2=O)cc1OC	FEN1 inh 79µM
COC(=O)c1sc(=S)n(-c2cccc(Cl)c2)c1N	PLK1 PBD inh 8.4µM, VDR inhibitor inconclusive (no result: PI5P4K alpha inh)
O/C=c1\ccc2cccc3nc(C(F)(F)F)nc1c23	PI5P4K alpha inh inconclusive, PLK1 PBD inh inconclusive, FEN1 inh 79µM, WRN helicase inh 79µM
CC(C)NC(=O)N1CC2(CCN(S(=O)(=O)c3ccccc3)CC2)C1	none (no result: TCR activator, PI5P4K alpha inh, PLK1 PBD inh, FEN1 inh, WRN helicase inh)
CCOc1ccc(NC(=O)NCc2cccnc2)cc1	PLK1 PBD inh 27µM
O=C(Nc1ccccc1N1CCN(C(=O)c2ccc(Cl)cc2)CC1)c1cc2ccccc2o1	PLK1 PBD inh 30µM
Cc1onc(-c2ccccc2Cl)c1C(=O)N1CC(C)OC(C)C1 (centres undefined)	PLK1 PBD inh 29.9µM, VDR inhibitor inconclusive (no result: PI5P4K alpha inh)
O=C(CCS(=O)(=O)c1cc2c3c(c1)CCN3C(=O)CC2)Nc1cccc(Br)c1	none (no result: TCR activator, PI5P4K alpha inh, PLK1 PBD inh, WRN helicase inh)
O=C1c2[nH]nc(-c3ccccc3O)c2C(c2ccc(Cl)cc2)N1Cc1ccco1 (centres undefined)	none (no result: TCR activator, PI5P4K alpha inh, PLK1 PBD inh, WRN helicase inh)
O=C(CSc1ncccc1C(=O)O)NC12CC3CC(CC(C3)C1)C2	none
Cc1ccc(S(=O)(=O)CCC(=O)N2CCN(c3ccc([N+](=O)[O-])cc3)CC2)cc1	VDR inhibitor 25µM
Cc1cccc(OC(=O)n2c(=S)oc3cc(Cl)ccc32)c1	PLK1 PBD inh 29.9µM
CC(=O)O[C@H](C(=O)O[C@@H]1C[C@@H](CCC[C@H]2O[C@H](C(=O)OC(C)C)CC[C@@H]2C)O[C@@H](CC#N)C1)c1ccccc1	none (no result: TCR activator, PI5P4K alpha inh, PLK1 PBD inh, FEN1 inh, WRN helicase inh)
CCC(NC(=O)CCc1ccccc1)c1ccccc1 (centres undefined)	VDR inhibitor 89µM
CCOC(=O)CNC(=O)CSc1nc(-c2ccccc2)ns1	PI5P4K alpha inh inconclusive, PLK1 PBD inh 13µM, WRN helicase inh inconclusive, VDR inhibitor inconclusive
COc1ccc(CNC(=O)CCc2c(C)c3cc4c(C)coc4cc3oc2=O)cc1	none (no result: TCR activator, PI5P4K alpha inh, PLK1 PBD inh, WRN helicase inh)
COc1cc(O)c2c(c1)C(=O)c1cc(C)cc(O)c1C2=O	VDR inhibitor 22µM (no result: TCR activator, PI5P4K alpha inh, PLK1 PBD inh, FEN1 inh, WRN helicase inh)
COc1ccc2c(c1)C=C(C(=O)OCc1cccnc1)CO2	PI5P4K alpha inh inconclusive, PLK1 PBD inh 27µM
COc1cc(NC(=O)CCNS(=O)(=O)c2cc(Br)cnc2N)cc(OC)c1	none
COC(=O)C(N)Cc1ccc(O)cc1 (centres undefined)	none (no result: PI5P4K alpha inh)
Cn1c(N)c(C(=O)COC(=O)CSc2ccc3ccccc3c2)c(=O)n(C)c1=O	none
